In PubChem BioAssay (EPA / NIEHS):
Inconclusive results are not listed. Calls of active or inactive are those of the source. The calls were made as follows: active = hit-call score of the fitted dose curve at least 0.9, where 1 is the maximum; inconclusive = response in the unintended direction; inactive = score below 0.9.

Assay: ACEA_ER_AUC_viability: ACEA Biosciences xCELLigence Real-Time Cell Analysis on Estrogen Receptor Agonism for Viability (AID 2283782);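 also: continuous compound exposure with impedance area under curve over 80 h; hit means loss of impedance signal meaning reduced cell growth or viability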
Method in brief: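 T-47D human breast cells in phenol red-free RPMI1640 with 10% charcoal-stripped FBS were dosed with an 8-point 1:4 dilution series from 100 uM top final concentration, in duplicate. Impedance-based growth was followed for 80 h; AUC analysed versus DMSO.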

Structure (SMILES) | outcome | AC50
FC(F)(F)C(F)(F)C(F)(F)C(F)(F)C(F)(F)C(F)(F)CC1CO1 (stereo not given) | inactive | 
O=C(OCCOCCOCCOC(=O)c1ccccc1)c1ccccc1 | inactive | 
Nc1ccc([N+](=O)[O-])cc1O | inactive | 
CCc1ccc(C(c2ccc(CC)cc2)C(Cl)Cl)cc1 | inactive | 
CCN(CC)c1ccc2c(C)cc(=O)oc2c1 |  | 17.1 µM (active)
FC(F)(F)C(F)(F)C(F)(F)C(F)(F)C(F)(F)C(F)(F)CCS | inactive | 
CCc1c(Br)c(Br)c(Br)c(Br)c1Br | inactive | 
O=C(O)C(F)(F)C(F)(F)F | inactive | 
CO[Si](OC)(c1ccccc1)c1ccccc1 |  | 79.9 µM (active)
O[Si](c1ccccc1)(c1ccccc1)c1ccccc1 |  | 196 µM (active)
FC(F)(F)C(F)(F)C(F)(F)C(F)(F)C(F)(F)CCI | inactive | 
CC/C=C\CCOC(C)=O | inactive | 
C1COCCN1 | inactive | 
OCC(F)(F)C(F)(F)C(F)(F)F | inactive | 
Cc1cccc(N(C)C)c1 |  | 25.6 µM (active)
CC(C)=CCCC(C)CCOC(=O)C(C)C (stereo not given) |  | 50 µM (active)
C(=C(c1ccccc1)c1ccccc1)c1ccccc1 |  | 87.1 µM (active)
[Co] | inactive | 

Structure (SMILES) | outcome | AC50
CC(C)c1ccccc1N |  | 50 µM (active)
CCCCCCCCCCCCCCCC[N+](C)(C)Cc1ccccc1 |  | 3.4 µM (active)
CC(=O)Nc1ccc(N=Nc2cc(C)ccc2O)cc1 | inactive | 
COC(=O)CCC(F)(F)C(F)(F)C(F)(F)C(F)(F)F | inactive | 
CCCCC(CC)COP(=O)(O)OCC(CC)CCCC (stereo not given) |  | 79.2 µM (active)
CCCCCC=O | inactive | 
CC(C)(C)c1ccc(OC2CCCCC2O)cc1 (stereo not given) | inactive | 
N=C(N)C(F)(F)C(F)(F)C(F)(F)C(F)(F)C(F)(F)C(F)(F)C(F)(F)F |  | 75 µM (active)
O=C(O)C(F)(F)C(F)(F)C(F)(F)C(F)(F)C(F)(F)C(F)(F)C(F)(F)C(F)(F)Cl |  | 119 µM (active)
CS(C)(=O)=O | inactive | 
FC(F)(I)C(F)(F)C(F)(F)C(F)(F)I |  | 129 µM (active)
O=C(O)C(F)(F)C(F)(F)C(F)(F)C(F)(F)C(F)(F)C(F)(F)C(F)(F)C(F)(F)C(F)(F)C(F)(F)C(F)(F)C(F)(F)F |  | 19.3 µM (active)
C=CC(=O)OCC(F)(F)C(F)(F)C(F)(F)C(F)(F)C(F)(F)C(F)(F)C(F)(F)F | inactive | 
CCCCOCCOCCOC(=O)CCCCC(=O)OCCOCCOCCCC | inactive | 
FC(F)(F)C(F)(F)C(F)(F)C(F)(F)C(F)(F)C(F)(F)C(F)(F)I | inactive | 
O=C(O)C(F)(F)C(F)(F)C(F)F | inactive | 
C=C(C)C(=O)OCC(F)(F)C(F)(F)C(F)(F)F | inactive | 
